Screens as filed in PubChem BioAssay.
Hits are enriched below; roughly 4.1% of the tested compounds scored in any of these assays.
Anthrax LF prot = blocks Bacillus anthracis lethal factor protease; multiplex microsphere protease cleavage assay, LF; actives 0.12% (n = 360,000); P15917; inhibition, % at 10 µM; also: plate controls were buffer without enzyme for full effect and enzyme alone for no effect
DUSP3 inh = DUSP3 (human) phosphatase inhibition. AID 1654. actives 0.52% (n = 290,000). inhibition, % at 13.3 µM. P51452. recombinant VHR phosphatase, pNPP absorbance; in the data active = inhibition above about 50%
Target sequence (P51452 whole entry, looked up): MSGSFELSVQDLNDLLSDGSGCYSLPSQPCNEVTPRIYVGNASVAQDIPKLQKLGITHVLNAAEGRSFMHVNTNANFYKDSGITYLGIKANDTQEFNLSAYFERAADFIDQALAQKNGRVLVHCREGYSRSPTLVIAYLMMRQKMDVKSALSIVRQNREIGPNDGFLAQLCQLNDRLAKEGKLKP
BoNT F protease = BoNT F light chain protease inhibition | Multiplex microsphere protease cleavage assay, flow cytometry | inhibition, % at 10 µM | actives 0.22% (n = 360,000) | AID 588497; in the data active = inhibition above about 35%, passing the limit was not always enough; inconclusive = no clear call, values can overlap the other calls; also: plate controls were buffer without enzyme for full effect and enzyme alone for no effect
Bead autofluor = counter-screen for toxin protease inhibitors: compound fluorescence. compound autofluorescence counterscreen, microsphere flow cytometry; stronger effect = higher value. fluorescence intensity (no concentration beside the values). actives 3.1% (n = 360,000); in the data active = fluorescence intensity above about 16000; inconclusive = no clear call, values can overlap the other calls
BoNT A protease = BoNT A light chain protease inhibition. actives 0.17% (n = 360,000). multiplex microsphere protease substrate cleavage, flow cytometry. inhibition, % at 10 µM; also: plate controls were buffer without enzyme for full effect and enzyme alone for no effect
MazF activator = MazEF (E. coli) toxin RNase activation | activation, % at 20 µM | P0AE70 | FAM/BHQ RNA-DNA oligo cleavage fluorescence, 5 h | actives 0.32% (n = 350,000); in the data active = activation above about 50%
Target sequence (P0AE70 whole entry, looked up): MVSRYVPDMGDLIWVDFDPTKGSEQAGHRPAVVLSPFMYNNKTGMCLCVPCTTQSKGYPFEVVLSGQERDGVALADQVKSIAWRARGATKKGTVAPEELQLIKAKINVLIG
Starred values were filed as active, the others as inactive; ? = inconclusive; nt = no result given. Rule as the data show it, unless noted: active = inhibition above about 30%; inconclusive = no clear call, values can overlap the other calls; inactive = below that.

SMILES | Anthrax LF prot | DUSP3 inh | BoNT F protease | Bead autofluor | BoNT A protease | MazF activator
CCN1/C(=N\N)c2cccc3cccc1c23 | -10 | 5 | -55 | 3325 | 39* | 9
CC(Sc1ccccc1)C(=O)NNC(=O)c1csc(N2CCOCC2)n1 (stereo not drawn) | -7 | nt | ? | ? | -9 | 2
c1ccc(C2(Cn3ccc4ccccc43)OCCO2)cc1 | -3 | 14 | -15 | 24276* | 35* | -9
c1ccc(CNc2ccccn2)cc1 | -17 | 0 | ? | 4375 | ? | 5
CCCNC(=O)C1(C)CCCN(C(=O)c2ccc3snnc3c2)C1 (stereo not drawn) | 2 | nt | -7 | 4122 | 0 | nt
COc1cccc(CN2CCC2(C)C(=O)Nc2ccc(Cl)c(Cl)c2)c1F (stereo not drawn) | 3 | nt | -13 | 4012 | -1 | nt
CCOC(=O)c1nn(-c2ccccc2)c(=O)cc1SC(C)CC (stereo not drawn) | 0 | 10 | -3 | 23432* | -2 | -9
CCC(=O)Nc1sc2c(c1C(N)=O)CCC2 | -6 | 14 | 0 | 23030* | 1 | -6
COc1ccccc1N1CCN(c2cc(=O)n(-c3ccccc3Cl)c(=O)[nH]2)CC1 | -4 | 23 | -7 | 21673* | -5 | -4
CS(=O)(=O)N1CCN(C(=O)c2ccncc2)CC1 | -10 | 14 | 3 | 3022 | 0 | 2
CCN(C[C@H]1N[C@@](Cc2ccccc2)(C(=O)OC)[C@H]2C(=O)N(Cc3ccccc3)C(=O)[C@@H]12)C(=O)COc1ccccc1 | -1 | nt | -4 | 3689 | 0 | -3
COc1ccccc1-c1cnc(C(O)c2ccc(F)c(F)c2)[nH]1 (stereo not drawn) | -7 | nt | -4 | 3972 | 0 | nt
CC1CN(C(=O)c2ccc(C(=O)c3ccccc3)cc2)CC(C)O1 (stereo not drawn) | -4 | 2 | -16 | 7559 | 0 | 1
CC1(c2nnnn2Cc2ccccc2)CCC(=O)N1CCc1ccc(O)cc1 (stereo not drawn) | 0 | nt | -8 | 4460 | -1 | nt
CN(C)CCNC(=O)c1cc(Br)ccc1Cl | 0 | 21 | 0 | 21132* | -1 | 2
COc1ccc(OC)c(S(=O)(=O)N/N=C(/C)c2ccc3c(c2)OCO3)c1 | -1 | 19 | 3 | 5333 | 1 | 14
Cc1cc(NC(=O)COC(=O)c2cc([N+](=O)[O-])ccc2N2CCOCC2)ccc1Br | nt | nt | nt | nt | nt | -6
CCOc1cccc(CNCCc2c(C)[nH]c3ccc(OC(F)(F)F)cc23)c1O | 0 | 13 | -66 | 4230 | 0 | 52*
Cc1ccc(C(=O)O)cc1S(=O)(=O)N1CCOCC1 | -1 | -15 | -3 | 16552* | -2 | 1
O=C(CCN1CCN(c2ccccc2)CC1)NNC(=O)Cc1ccc(Br)cc1 | 2 | nt | 8 | ? | 0 | 1
Cc1cc2ccccn2c1C(=O)c1ccc(N/N=C/c2ccc(C(=O)O)cc2)c([N+](=O)[O-])c1 | -4 | 83* | -2 | 3479 | 0 | -28
CCC(=O)NC(=S)NNC(=O)c1ccc([N+](=O)[O-])cc1 | -4 | -2 | 0 | 20381* | 0 | 8
CCCCN(c1ccccc1)S(=O)(=O)c1cccc(C(=O)O)c1 | -4 | 9 | -4 | 4443 | 0 | 2
CCOC(=O)C1=C(N)n2c(s/c(=C\c3cccnc3)c2=O)=C(C(=O)OCC)C1c1cccnc1 (stereo not drawn) | nt | 57* | nt | nt | nt | nt
CCOc1ccccc1-c1ccc(C(=O)NCc2ccc(Cl)cc2)o1 | -9 | nt | -2 | 5348 | 0 | nt
SMILES | Anthrax LF prot | DUSP3 inh | BoNT F protease | Bead autofluor | BoNT A protease | MazF activator
CCOC(=O)c1c(N2C(=O)C3C4C=CC(C4)C3C2=O)sc2c1CCC(C)C2 (stereo not drawn) | -2 | 22 | -18 | 2487 | 0 | 4
CCN1/C(=C/c2ccc3cc(C)ccc3[n+]2CC)Sc2cc(C)ccc21 | -41 | 12 | -63 | 7083 | 55* | 75*
CCc1c(C(=O)Nc2ncn(Cc3cccc(C)c3)n2)csc1C | -6 | 4 | 0 | 16518* | ? | 5
CN(C)CCOC(=O)C12CC3(C)CC(C)(CC(C)(C3)C1)C2 | 4 | 52* | 4 | 9866 | 1 | -13
COc1cc(/C=C2\SC(=S)N(CC(=O)Nc3ccc(O)cc3)C2=O)cc(OC)c1OC | 6 | 56* | 7 | 2284 | 10 | 8
CCC(C)(C)c1nnc(NC(=O)C2CC(=O)N(CCc3ccc(F)cc3)C2)s1 (stereo not drawn) | -7 | -20 | -5 | 3935 | -3 | -3
O=C(c1cccc(S(=O)(=O)N2CCOCC2)c1)N1CCN(c2ccccc2)CC1 | -1 | nt | 4 | 4012 | -1 | 2
CCN(CC(=O)Nc1cc(Cl)ccc1C)C(=O)c1cc([N+](=O)[O-])ccc1N1CCOCC1 | -5 | nt | 7 | ? | 1 | -5
O=c1[nH]c2cc3c(cc2cc1C(c1nnnn1CC1CCCO1)N1CCCCCC1)OCCO3 (stereo not drawn) | 1 | -2 | -6 | 22706* | -4 | -5
Cc1ccccc1CN(c1ccc(C(N)=O)cc1)S(C)(=O)=O | 3 | 15 | -2 | 16249* | 0 | 1
COc1ccccc1N1CCN(C2CCCN(C(=O)CCN3CCCCO3)C2)CC1 (stereo not drawn) | -4 | 51* | 5 | 5000 | -2 | 13
COc1ccc(C(=O)Nc2nc(CC(=O)NCc3c(F)cccc3F)cs2)cc1 | 1 | nt | 0 | 2702 | 1 | 0
Cc1ccc(C(=O)CC(=O)c2ccc(C)cc2O)cc1 | 10 | 23 | -8 | 3937 | 2 | -2
CCn1cc(C(=O)NCc2ccco2)c(=O)c2cc(S(=O)(=O)N3CCc4ccccc4C3)ccc21 | -2 | 13 | -2 | 20784* | -1 | -2
COC(=O)c1c(NC(=O)CSc2nnnn2-c2ccccc2)sc2c1CCC(C(C)(C)C)C2 (stereo not drawn) | -2 | -2 | -1 | 23374* | -2 | -18
CCCC(=O)N1CCN(c2nc3ccccc3s2)CC1 | 2 | -22 | 0 | 4387 | -2 | 6
COc1ccc(CC(=O)Oc2cc(C)ccc2C)cc1 | 4 | 58* | ? | 4114 | 0 | -2
Nc1ccc(-c2c3ccccc3nc3ccccc23)cc1 | -4 | 16 | ? | 3969 | 1 | 0
CC(C)(C)OC(=O)NCCCCCc1nnc(SCc2c(F)cccc2Cl)o1 | ? | 31 | 59* | 3968 | -1 | -1
NC(=O)C1CCN(CC(O)COc2ccc(-c3ccccc3)cc2)CC1 (stereo not drawn) | 5 | 13 | 16 | 3986 | -4 | 0
CCOC(=O)N1CCN(C(=O)CCc2ccc(S(=O)(=O)NCCc3ccccc3)cc2)CC1 | -5 | 14 | 5 | 22791* | 2 | -1
COc1ccc(NC(=O)c2oc3ccccc3c2NC(=O)C2CC2)cc1 | 1 | -22 | 5 | 20675* | 4 | 8
CCCCNc1nc(N(C)c2ccccc2)nc(-n2ccnc2)n1 | -4 | 27 | -3 | 23497* | -1 | 7
COc1ccc(OC)c(C2NC(=O)NC(C)=C2C(=O)OCc2ccccc2)c1 (stereo not drawn) | -10 | 8 | 17 | 3154 | 6 | 5
COC(=O)CC1COc2ccccc2N1C(=O)c1ccc(OC)cc1 (stereo not drawn) | 1 | 9 | 0 | 21654* | ? | 0
